Drawing on PubChem BioAssay AID2283160 (EPA ToxCast), this text covers outcome and AC50 for 15 compounds.

The term AC50 denotes the concentration at which the activity in the assay is half-maximal.

SMILES strings stand for the structures. Results filed as inconclusive are left out. The source made the active and inactive calls. How the source made its calls: active means hit-call score of the fitted dose curve at least 0.9, where 1 is the maximum; inconclusive means response in the unintended direction; inactive means score below 0.9.

Sequence of human Fibroblast Growth Factor Receptor 3 (FGFR3), FGFR3 (gene 2261) (P22607 whole entry, looked up): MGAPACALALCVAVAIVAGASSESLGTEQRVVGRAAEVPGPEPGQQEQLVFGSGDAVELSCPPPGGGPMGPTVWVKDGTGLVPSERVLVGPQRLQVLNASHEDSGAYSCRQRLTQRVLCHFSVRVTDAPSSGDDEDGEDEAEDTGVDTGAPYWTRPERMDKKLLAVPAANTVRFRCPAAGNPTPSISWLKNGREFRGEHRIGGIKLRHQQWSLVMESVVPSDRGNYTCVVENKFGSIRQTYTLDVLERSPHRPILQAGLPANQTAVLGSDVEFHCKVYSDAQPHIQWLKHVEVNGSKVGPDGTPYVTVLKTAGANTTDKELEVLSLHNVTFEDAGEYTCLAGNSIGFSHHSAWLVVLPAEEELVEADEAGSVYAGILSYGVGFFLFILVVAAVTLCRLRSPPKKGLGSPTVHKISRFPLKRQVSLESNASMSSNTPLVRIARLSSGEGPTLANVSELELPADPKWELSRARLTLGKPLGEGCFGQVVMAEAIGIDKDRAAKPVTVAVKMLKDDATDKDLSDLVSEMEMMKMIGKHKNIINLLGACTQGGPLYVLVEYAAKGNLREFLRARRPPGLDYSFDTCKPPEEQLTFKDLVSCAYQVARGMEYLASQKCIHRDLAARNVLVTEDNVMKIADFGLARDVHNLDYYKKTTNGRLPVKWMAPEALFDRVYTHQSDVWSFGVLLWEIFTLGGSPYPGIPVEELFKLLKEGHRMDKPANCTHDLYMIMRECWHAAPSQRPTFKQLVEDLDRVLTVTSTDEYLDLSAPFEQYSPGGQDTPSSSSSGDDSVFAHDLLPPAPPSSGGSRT

The experiment concerns the target human Fibroblast Growth Factor Receptor 3 (FGFR3), FGFR3 (gene 2261) (UniProt P22607). The experiment is described as follows: NVS_ENZ_hFGFR3: NovaScreen (NVS) Enzymatic Assay for human Fibroblast Growth Factor Receptor 3 (FGFR3). As to the method:
NVS_ENZ_hFGFR3 is a biochemical, single-readout assay that uses extracted gene-proteins in a cell-free assay. Measurements were taken 1 hour after chemical dosing in a 384-well plate.NVS_ENZ_hFGFR3 is one of one assay component(s) measured or calculated from the NVS_ENZ_hFGFR3 assay. It is designed to make measurements of enzyme activity, a form of enzyme reporter, as detected with fluorescence intensity signals by Fluorescence and electrophoretic mobility shift technology.Data from the assay component NVS_ENZ_hFGFR3 was analyzed into 1 assay endpoint. This assay endpoint, NVS_ENZ_hFGFR3, was analyzed in the positive analysis fitting direction relative to DMSO as the negative control and baseline of activity. Using a type of enzyme reporter, loss-of-signal activity can be used to understand changes in the enzymatic activity as they relate to the gene FGFR3. Furthermore, this assay endpoint can be referred to as a primary readout, because this assay has produced multiple assay endpoints where this one serves a enzymatic activity function. To generalize the intended target to other relatable targets, this assay endpoint is annotated to the kinase intended target family, where the subfamily is receptor tyrosine kinase.
Binding assays used specific radioligands (tritiated, iodinated) with non-radioactive competitive displacement ligands in agonist or antagonist protocols (as indicated) and various reference compounds and inhibitors to titrate specific binding to receptors and transporters. Most enzyme assays (CYPs, kinases, phosphatases, proteases, HDACs) used recombinant protein and specific substrates (fluorescence mostly, some colorimetric and radioactive) and inhibitors, followed by a biochemical separation of substrate and product. All assays for the biochemical HTS were initially run in duplicate at a single concentration (10 uM for CYP450 assays and 25 uM for all others). Assay-chemical combinations meeting a pre-defined threshold (e.g., 30% inhibition and other criteria defined below) were then run in singleton concentration-response format with maximum concentration of 20 uM for CYPs and 50 uM for all others. Each assay was run with positive and negative controls, and concurrent controls on every plate. The follow-up (secondary) screen tested active chemical-pairs in concentration series, as well as a few additional assays not tested in the primary screen, some selected negative inactives, and several cases re-run in the concentration series for confirmatory purposes.
Turning to `CNC(=O)Oc1ccccc1OC(C)C`, the call was inactive.
With `CCCOc1nn(C(=O)NS(=O)(=O)c2ccccc2C(=O)OC)c(=O)n1C`, the compound was called inactive.
As for `S=C(S)NCCNC(=S)S.[Mn+2].[S-]C([S-])=NCCN=C([S-])[S-].[Zn+2]`, the AC50 is 38.2 µM (active).
`CCCCN(CC)c1c([N+](=O)[O-])cc(C(F)(F)F)cc1[N+](=O)[O-]`: the outcome was inactive.
Same read-out and setting: with `COCC(C)N(C(=O)CCl)c1c(C)csc1C` (stereo not given) the entry was “inactive”.
Turning to `S=C([S-])NCCNC(=S)[S-].[Mn+2]`, the AC50 is 40.5 µM (active).
Regarding `CCCC(=NOCC)C1=C(O)CC(CC(C)SCC)CC1=O` (stereo not given), the result was inactive.
Same read-out and setting: for `CC(Oc1cccc(Cl)c1)C(=O)O` (stereo not given) the value was “inactive”; for `COP(=O)(OC)OC=C(Cl)Cl`, “inactive”.
Still for that read-out and setting: for `CCCC1COC(Cn2cncn2)(c2ccc(Cl)cc2Cl)O1` (stereo not given) the value was “inactive”; for `CSc1nnc(C(C)(C)C)c(=O)n1N`, “inactive”.
On to `CN(C)[C@@H]1C(=O)C(C(N)=O)=C(O)[C@@]2(O)C(=O)C3=C(O)c4c(O)cccc4[C@@](C)(O)[C@H]3[C@H](O)[C@@H]12`, for which the AC50 is 14.5 µM (active).
As for `CCOc1cc(Oc2ccc(C(F)(F)F)cc2Cl)ccc1[N+](=O)[O-]`, the result was inactive.
As for `CNC(=O)ON=C(SC)C(=O)N(C)C`, the compound was classed as inactive.
For `CN(C)C(=S)SSC(=S)N(C)C`, the compound was classed as inactive.
